# In the library only some 0.99% were active in any assay of this set; here they are far more common.
# RTF Ca sens inh – cardiac RTF calcium desensitization; P19429+P45379; IANBD-labeled cardiac RTF, Ca2+ fluorescence; inhibition, % at 7.15 µM; 340,000 tested, 0.12% active;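 active means inhibition above the mean inhibition of all tested compounds plus 3 SD, cut at about 17% in these data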;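 further: assay run at fixed EC70 calcium of 1.6 mM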
# RTF Ca sens act – increases calcium sensitivity of human cardiac regulated thin filaments. P19429+P45379. IANBD-labeled TnC RTF fluorescence at EC20 calcium; 0% EC20 calcium, 100% full calcium. activation, % at 7.2 µM. 340,000 tested, 0.24% active;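 active means activation above the mean over all tested compounds plus 3 SD, cut at about 30% in these data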;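 further: rise in fluorescence read as greater calcium sensitivity of cardiac thin filaments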
# Keap1-Nrf2 PPI – disrupts human Keap1 binding to Nrf2 peptide; AID 504523; Keap1 Kelch-Nrf2 peptide fluorescence polarization, 1536-well; 340,000 tested, 0.15% active; inhibition, % at 9.4 µM; Q14145; in the data active means inhibition above about 12%;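 further: human Keap1 Kelch domain with fluorescein labeled Nrf2 9mer peptide probe; 0% = neutral control wells and 100% = peptide positive control; higher means more block of Keap1 binding to Nrf2 peptide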
# LANA DNA inh – blocks KSHV LANA C-terminal domain binding to DNA; MBP-C-LANA/FAM-LBS DNA binding, fluorescence polarization; inhibition, % at 9 µM; 340,000 tested, 0.078% active;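 active means highest replicate inhibition at or above 60% at 9 µM, even if other replicates fall short; inactive means all replicates below 60% inhibition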;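 further: 0% = neutral control wells and 100% = 4 µM acridine orange control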
# LANA-H2B inh – blocks KSHV LANA binding to histone H2A/H2B | cell-free LANA-H2A/H2B peptide, fluorescence polarization | 320,000 tested, 0.6% active | inhibition, % (concentration not given with the values) | AID 2629; in the data active means inhibition mostly above about 10%, no sharp cut-off; inactive means mostly below about 6.7%
# Target sequence (Q9QR71 whole entry, looked up): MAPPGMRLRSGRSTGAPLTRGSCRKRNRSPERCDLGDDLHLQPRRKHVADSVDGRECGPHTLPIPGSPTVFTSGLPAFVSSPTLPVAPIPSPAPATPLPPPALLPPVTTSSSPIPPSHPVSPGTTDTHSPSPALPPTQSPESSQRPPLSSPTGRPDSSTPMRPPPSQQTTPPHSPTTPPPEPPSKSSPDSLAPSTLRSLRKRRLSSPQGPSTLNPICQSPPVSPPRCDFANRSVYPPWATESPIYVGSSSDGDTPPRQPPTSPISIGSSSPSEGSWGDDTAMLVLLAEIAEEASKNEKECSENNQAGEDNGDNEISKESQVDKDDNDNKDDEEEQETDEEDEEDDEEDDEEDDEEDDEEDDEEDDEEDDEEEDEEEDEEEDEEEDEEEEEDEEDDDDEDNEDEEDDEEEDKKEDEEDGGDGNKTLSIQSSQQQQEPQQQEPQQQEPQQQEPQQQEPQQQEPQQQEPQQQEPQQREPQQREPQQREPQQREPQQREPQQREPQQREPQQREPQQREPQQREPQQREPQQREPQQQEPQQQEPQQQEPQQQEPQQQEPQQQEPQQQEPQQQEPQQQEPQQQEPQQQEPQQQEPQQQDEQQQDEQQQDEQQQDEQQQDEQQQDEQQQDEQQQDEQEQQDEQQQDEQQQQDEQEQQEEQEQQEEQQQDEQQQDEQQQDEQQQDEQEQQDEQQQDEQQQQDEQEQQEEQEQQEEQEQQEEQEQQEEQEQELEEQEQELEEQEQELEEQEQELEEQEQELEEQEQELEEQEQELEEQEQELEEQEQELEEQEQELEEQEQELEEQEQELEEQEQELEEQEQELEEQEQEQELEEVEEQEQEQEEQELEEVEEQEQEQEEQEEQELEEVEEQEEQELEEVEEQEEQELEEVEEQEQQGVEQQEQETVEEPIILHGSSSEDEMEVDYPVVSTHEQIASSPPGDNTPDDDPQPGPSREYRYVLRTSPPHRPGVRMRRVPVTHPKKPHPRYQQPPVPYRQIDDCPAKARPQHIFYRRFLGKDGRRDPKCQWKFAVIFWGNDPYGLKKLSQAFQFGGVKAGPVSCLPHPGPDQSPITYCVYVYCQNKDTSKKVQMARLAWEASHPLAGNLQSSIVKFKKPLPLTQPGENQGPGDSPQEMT
# Active calls of the source: *; i = inactive; · = no result shown; + = active, no number; ! = a repeat was not active.
SMILES,RTF Ca sens inh,RTF Ca sens act,Keap1-Nrf2 PPI,LANA DNA inh,LANA-H2B inh
O=C(O)CSc1cccc2cccnc12,-3,8,-7,2,0
CCCCCCc1ccc(N2C[C@H](CCCCC)[C@@H](CC(=O)NCc3ccccc3)C2=O)cc1,-1,8,1,2,4
CCCCNC(=O)COC(=O)c1cc(S(=O)(=O)N2CCCCCC2)ccc1OC,-1,3,1,1,3
Cc1ccsc1/C=C(\C(=O)c1ccc(OC(C)C)cc1)c1nc2ccccc2o1,14,-3,-1,3,11*
C=CCn1c(SCCC)nc(O)cc1=O,2,0,-2,2,16*
COCCN(CCOC)C(=O)c1c[nH]c2ccc(S(=O)(=O)N(C)c3ccc(F)cc3)cc2c1=O,-4,-3,3,1,80*
CN1[C@@H]2CC(OC(=O)[C@H](CO)c3ccccc3)C[C@H]1[C@@H]1O[C@@H]12 (stereo partly specified),i,i,·,·,27*!
COc1ccc2c(c1)c(C(=O)N1CCN(C)CC1)c(C)n2-c1ccccc1,5,-3,2,0,-1
COC(=O)c1cccc(NC(=O)CC2C(=O)NCCN2C(=O)Nc2ccccc2)c1 (stereo unspecified),-1,-1,-5,0,189*
Cc1ccccc1OCC(=O)OCC(=O)NCc1ccccc1,7,-4,0,0,6
Cc1cc(NC(=O)CSc2nc(CCC3CCCC3)nc3ccccc23)no1,-3,0,2,0,1
O=c1[nH][nH]c2c(N=Cc3ccccc3O)ccc(F)c12,34*,-24,-2,87*,·
CCn1nnnc1SCC(=O)N1c2ccccc2CCc2ccccc21,-9,5,-1,0,1
CC(=O)Nc1ccc(NC(=O)c2ccccc2N(Cc2ccccc2)S(C)(=O)=O)cc1,-5,1,-2,0,3
CC(C)(C)c1cc(NC(=O)COc2ccc(Br)cc2)n(-c2ccccc2)n1,-13,4,0,-1,3
COc1cc2c(cc1OC)C(c1cccc(Cl)c1)CC(=O)N2 (stereo unspecified),-16,15,-5,1,-1
O=C(N/C(=C\c1ccco1)C(=O)N1CCCC1CO)c1ccccc1 (stereo unspecified),-10,4,-3,6,21*
Cc1ccccc1-c1nnc(-c2ccccc2C)o1,-3,-2,-1,-1,-3
O=S(=O)(c1ccc(Br)cc1Cl)N1CCN(CCO)CC1,-3,-1,-5,0,-4
O=C(COC(=O)CCc1nc2ccccc2c(=O)[nH]1)Nc1ccccc1,-5,-6,-4,2,24*
CCCCCc1c(C)nc(N2CCc3ccccc3C2)[nH]c1=O,2,-6,-4,0,·
C[C@H](CO)N1C[C@H](C)[C@@H](CN(C)S(=O)(=O)c2ccc(F)cc2)Oc2ccc(NC(=O)Nc3ccc(C(F)(F)F)cc3)cc2C1=O,-11,-1,-5,0,-2
CCCCN1C(=O)/C(=C/C=C2/CC(C)(C)CN2C)SC1=S,-457,396*,-122,-19,-121
CC(=O)c1cccc(NC(=O)C(NC(C)C)c2ccccc2)c1 (stereo unspecified),-1,1,-2,1,3
CCN1CC=C2C(C#N)=C(N)C(C#N)(C#N)[C@H](c3cccc(OC)c3OC)[C@H]2C1,-51,36*,16*,37,17
SMILES,RTF Ca sens inh,RTF Ca sens act,Keap1-Nrf2 PPI,LANA DNA inh,LANA-H2B inh
COc1cc(C(=O)Nc2ccc3nc(N4CCOCC4)sc3c2)cc(OC)c1OC,1,-7,2,0,37*
CC(C)CN1CCN(Cc2nc3ccccc3s2)CC1CCO (stereo unspecified),-14,4,-9,1,-1
COc1ccc(N=C2NC(=O)S/C2=C\c2ccc(N(C)C)cc2)cc1,-114,174*,-5,3,0
COc1ccc2nc(NC(=O)CSC(C)C(=O)Nc3cc(C)on3)sc2c1 (stereo unspecified),2,2,1,1,17*
Cc1cc(N/C=C(\C#N)S(=O)(=O)c2ccc(Cl)cc2)nc(C)n1,0,1,-3,1,1
Cc1cc(C)cc(N=Cc2[nH]c3ccc(Br)c(Cl)c3c2O)c1,-88,64*,-1,2,-6
